This is an account of results in PubChem BioAssay (NCI).

This is part of a sample that, as a whole, favours compounds with a hit. Of some 83,000 tested, about 20% had one in any assay.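 A percent growth of 40 corresponds to 60% growth inhibition; 0 means no net growth; -100 means all cells died. Active threshold: below 10.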 Unmarked numbers belong to inactive results. Active and inactive are the calls of the source.

Test systems include SR leukemia; RPMI-8226 leukemia; OVCAR-8 ovarian; OVCAR-5 ovarian; OVCAR-4 ovarian; SK-OV-3 ovarian; IGROV1 ovarian; OVCAR-3 ovarian; HS 578T breast; NCI/ADR-RES ovarian; T-47D breast; BT-549 breast; MDA-MB-435 melanoma; SW-620 colon; MCF7 breast; HCT-116 colon; HCC-2998 colon; KM12 colon.
Common to all, as to assay: NCI-60 one-dose screen, 48 h (100 = growth as untreated, 0 = no growth, -100 = all killed)
Holding throughout (details): 10 µM unless noted

With `O=C(Nc1cc(Cl)cc(Cl)c1)Nc1nc2ccc([N+](=O)[O-])cc2s1`, the growth was -0.61% (active) in the assay with SR leukemia; -23.8% (active) in the assay with RPMI-8226 leukemia; 8.77% (active) in the assay on OVCAR-8 ovarian; 24% in the assay on OVCAR-5 ovarian; 10% in the assay with OVCAR-4 ovarian; -2.86% (active) in the assay on SK-OV-3 ovarian. Also, the growth in the assay on IGROV1 ovarian was 21.1%; in the assay with OVCAR-3 ovarian, 13.8%; in the assay with HS 578T breast it was -6.91% (active); in the assay on NCI/ADR-RES ovarian it was 2.26% (active); in the assay on T-47D breast it was -13.4% (active); with BT-549 breast, -24% (active). The growth was -6.04% (active) in the assay with MDA-MB-435 melanoma; 8.7% (active) in the assay on SW-620 colon; 2.98% (active) in the assay on MCF7 breast; 0.0425% (active) in the assay with HCT-116 colon; 3.91% (active) with HCC-2998 colon; 3.63% (active) in the assay with KM12 colon.

As to `Cc1ccc(S(=O)(=O)N/N=C/c2cn(-c3ccc(F)cc3)nc2-c2ccc(S(C)(=O)=O)cc2)cc1`, the growth in the assay with SR leukemia is 107%; with RPMI-8226 leukemia, 106%; in the assay with OVCAR-8 ovarian it was 102%; in the assay on OVCAR-5 ovarian it was 105%; with OVCAR-4 ovarian, 101%; in the assay with SK-OV-3 ovarian, 105%. The growth is 99.7% in the assay on IGROV1 ovarian; 109% in the assay on OVCAR-3 ovarian; 107% with HS 578T breast; 106% with NCI/ADR-RES ovarian; 98.5% in the assay with T-47D breast; 105% with BT-549 breast. In addition, the growth was 100% in the assay with MDA-MB-435 melanoma; 103% in the assay on SW-620 colon; 95.7% in the assay on MCF7 breast; 107% in the assay on HCT-116 colon; 108% in the assay with HCC-2998 colon; 102% in the assay with KM12 colon.

In the case of `NC(=O)N1N=C(c2cc3ccccc3oc2=O)CC1c1cn(-c2ccccc2)nc1-c1ccc(Cl)cc1` (configuration not stated), the growth with SR leukemia is 44.2%; in the assay with RPMI-8226 leukemia, 48.4%; in the assay on OVCAR-8 ovarian, 37.1%; in the assay on OVCAR-5 ovarian it was 64.9%; in the assay with OVCAR-4 ovarian, 34.9%; with SK-OV-3 ovarian it was 75.6%. For the same compound, the growth in the assay on IGROV1 ovarian was 28.8%; in the assay on OVCAR-3 ovarian, 17.6%; in the assay on HS 578T breast, 65.1%; in the assay with NCI/ADR-RES ovarian, 29.3%; in the assay with T-47D breast, 25.1%; with BT-549 breast it was 68.7%. Also, the growth is 47.4% in the assay on MDA-MB-435 melanoma; 35.5% in the assay with SW-620 colon; 25.4% in the assay on MCF7 breast; 26.7% with HCT-116 colon; 57% in the assay on HCC-2998 colon; 34.5% in the assay with KM12 colon.

On to `O=C(Nc1cccc(Cl)c1)Nc1nc2ccc([N+](=O)[O-])cc2s1`, for which the growth in the assay on SR leukemia was 2.1% (active); with RPMI-8226 leukemia, 3.45% (active); in the assay with OVCAR-8 ovarian, 7.34% (active); in the assay with OVCAR-5 ovarian, 26.5%; in the assay with OVCAR-4 ovarian, 4.33% (active); in the assay with SK-OV-3 ovarian, -1.18% (active). The growth in the assay with IGROV1 ovarian is 14.8%; in the assay on OVCAR-3 ovarian it was 9.51% (active); in the assay on HS 578T breast, -5.35% (active); in the assay on NCI/ADR-RES ovarian, 2.96% (active); with T-47D breast, -11.7% (active); in the assay on BT-549 breast, -28.7% (active). In addition, the growth in the assay on MDA-MB-435 melanoma was -8.69% (active); in the assay on SW-620 colon, 3.71% (active); with MCF7 breast it was 4.68% (active); with HCT-116 colon, 0.143% (active); in the assay with HCC-2998 colon it was 5.59% (active); in the assay with KM12 colon, 0.174% (active).

On to `Cc1cc(O)c2c(c1)C(=O)C(c1c(C)cc3c(c1O)C(=O)C=CC3=O)=CC2=O`, for which the growth in the assay with SR leukemia is 11.1%; with RPMI-8226 leukemia, 15.2%; with OVCAR-8 ovarian it was 82.5%; with OVCAR-5 ovarian it was 117%; with OVCAR-4 ovarian, 86.3%; in the assay with SK-OV-3 ovarian, 89.2%. Besides, the growth in the assay on IGROV1 ovarian is 108%; with OVCAR-3 ovarian it was 23.4%; in the assay with HS 578T breast it was 102%; in the assay with NCI/ADR-RES ovarian, 100%; in the assay with T-47D breast, 21.9%; in the assay on BT-549 breast, 113%. The growth in the assay on MDA-MB-435 melanoma was 96.5%; in the assay on SW-620 colon it was 8.08% (active); in the assay on MCF7 breast it was 49.9%; in the assay with HCT-116 colon, 72.8%; in the assay on HCC-2998 colon it was 112%; with KM12 colon, 109%.

As to `CCCCCCCCNC(=O)c1ccc(Cn2c(CCCC)nc3c(N)nc4ccccc4c32)cc1`, the growth with SR leukemia was 8.69% (active); with RPMI-8226 leukemia, -38% (active); in the assay with OVCAR-8 ovarian, -10.9% (active); in the assay on OVCAR-5 ovarian, 75.5%; in the assay on OVCAR-4 ovarian it was -54.3% (active); in the assay with SK-OV-3 ovarian it was 76.1%. The growth with IGROV1 ovarian was -37.8% (active); in the assay on OVCAR-3 ovarian, 69.5%; in the assay on HS 578T breast, 87.4%; with NCI/ADR-RES ovarian, -62.2% (active); with T-47D breast it was -38.2% (active); in the assay with BT-549 breast, 92.7%. Moreover, the growth was -83.1% (active) in the assay with MDA-MB-435 melanoma; -39.6% (active) in the assay on SW-620 colon; -78% (active) in the assay with MCF7 breast; -84.2% (active) in the assay with HCT-116 colon; 15.5% in the assay on HCC-2998 colon; 42.1% with KM12 colon.

Take `Oc1ccc(CSc2nnc(-c3ccccc3)o2)c2cccnc12`: the growth in the assay with SR leukemia was 36.8%; in the assay with RPMI-8226 leukemia, 14.1%; with OVCAR-8 ovarian, 17.5%; in the assay with OVCAR-5 ovarian, 74%; in the assay on OVCAR-4 ovarian, 16.5%; with SK-OV-3 ovarian, 10.8%. In addition, the growth with IGROV1 ovarian is 18.5%; in the assay on OVCAR-3 ovarian it was 28.2%; with HS 578T breast it was -3.94% (active); in the assay on NCI/ADR-RES ovarian, 11.1%; in the assay on T-47D breast, 4.16% (active); in the assay with BT-549 breast, 29.4%. The growth is 21.8% with MDA-MB-435 melanoma; 14.5% in the assay with SW-620 colon; 9.21% (active) with MCF7 breast; 16.6% with HCT-116 colon; 37.6% in the assay with HCC-2998 colon; 17.3% in the assay on KM12 colon.

`CCOC(=O)c1c(NC(=O)c2ccc(F)cc2F)sc2c1CCC(=O)C2`: the growth in the assay with SR leukemia was 88%; in the assay with RPMI-8226 leukemia, 106%; with OVCAR-8 ovarian, 96.9%; in the assay with OVCAR-5 ovarian, 104%; with OVCAR-4 ovarian, 102%; with SK-OV-3 ovarian, 104%. Besides, the growth is 100% in the assay on IGROV1 ovarian; 113% with OVCAR-3 ovarian; 103% with HS 578T breast; 96.8% in the assay with NCI/ADR-RES ovarian; 81.4% in the assay with T-47D breast; 94.2% in the assay with BT-549 breast. For the same compound, the growth with MDA-MB-435 melanoma is 98.9%; in the assay on SW-620 colon, 69.7%; in the assay with MCF7 breast, 93.4%; in the assay on HCT-116 colon, 96.5%; with HCC-2998 colon, 107%; in the assay with KM12 colon, 90.9%.

In the case of `CC(C)=CCc1c2c(c(O)c3c1O[C@]14C(=C[C@@H]5C[C@H]1C(C)(C)O[C@@]4(C/C=C(/C)C(=O)O)C5=O)C3=O)CC(O)C(C)(C)O2` (some centres not stated), the growth with SR leukemia was -5.31% (active); in the assay on RPMI-8226 leukemia it was -18.5% (active); in the assay on OVCAR-8 ovarian, -25.1% (active); in the assay with OVCAR-5 ovarian, -10.7% (active); in the assay on OVCAR-4 ovarian, 18.7%; in the assay on SK-OV-3 ovarian it was 30.4%. Moreover, the growth was 5.2% (active) with IGROV1 ovarian; -96.4% (active) in the assay with OVCAR-3 ovarian; 15.7% in the assay on HS 578T breast; 18% in the assay with NCI/ADR-RES ovarian; -10.2% (active) with T-47D breast; -14.3% (active) in the assay on BT-549 breast. In addition, the growth in the assay on MDA-MB-435 melanoma is -16% (active); in the assay with SW-620 colon it was -44.8% (active); with MCF7 breast it was -41.4% (active); with HCT-116 colon, -69.8% (active); in the assay on HCC-2998 colon, -84.7% (active); in the assay with KM12 colon it was -68.9% (active).
